# Experimental data as given in PubChem BioAssay AID1063 (University of Pittsburgh Molecular Library Screening Center, 2008).
# About 18,000 (9%) of roughly 200,000 compounds were called active. Cut-off read from the data, not from the text of the source: active = inhibition above about 50%; inactive = the rest. For the sample, actives were picked, then their nearest neighbours and some compounds at random.
# Experiment: antileishmanial activity against promastigotes – primary screen (AID 1063);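 note: promastigotes grown with compound for 44 hours at 28 °C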
# Details: Leishmania major promastigotes, resazurin fluorescence viability; at 10 µM; stronger effect = higher value
row,SMILES,inhibition
1,Cc1[nH]n(-c2cccc(Cl)c2)c(=O)c1/C=N/n1c(C)nc2ccccc2c1=O,-15.8% (inactive)
2,CC(=O)N1c2ccccc2N(Cc2ccc([N+](=O)[O-])cc2)C(=O)C1(C)C,51.9% (active)
3,CCN(CC)S(=O)(=O)c1ccc(N2CCCC2)c(NS(=O)(=O)c2cccs2)c1,-1.33% (inactive)
4,CCOc1ccccc1NC(=O)c1cccnc1,-2.23% (inactive)
5,COc1ccc(OC)c(C(=O)c2ccc(C(=O)N3CCN(Cc4csc(C)n4)CC3)cc2)c1,-0.79% (inactive)
6,CCOC(=O)CSc1nc(C)cc2c1C(=O)OC2,3.71% (inactive)
7,COC(=O)CSc1nc(C2CC2)nc2ccccc12,-7.75% (inactive)
8,CCO[C@H]1OC(C(=O)N2CCN(Cc3ccccc3)CC2)=C[C@@H](c2cn(C(C)=O)c3ccccc23)[C@@H]1CCCO,71.4% (active)
9,CCCCN(C)C(=O)c1ccc2c(c1)N(CC)C(=O)c1ccccc1S2(=O)=O,-6.56% (inactive)
10,CN(C)c1ccc(C(CC(=O)O)C(=O)O)cc1 (centres undefined),-3.91% (inactive)
11,COC(=O)CNC(=O)c1ccc(OC2CCN(C(=O)C3CC3)CC2)cc1,-6.39% (inactive)
12,O=C(Nc1ccc2c(c1)C(=O)OC2)Nc1cccc2ccccc12,-3.46% (inactive)
13,COc1cc(CN2CCN(Cc3ccc(C)cc3)CC2)c([N+](=O)[O-])cc1OC,53.4% (active)
14,O=[N+]([O-])c1ccccc1OCCCCN1CCCCC1,82.4% (active)
15,Cc1ccc(-c2nn(-c3ccccc3)cc2/C=N/NC(=O)c2ccc3c(c2)OCO3)cc1,8.23% (inactive)
16,Cc1ccc(CNC(=O)c2cccnc2Cl)cc1,0.71% (inactive)
17,COc1cccc(NC(=O)CC(c2ccc(OC(C)C)cc2)c2ccccc2OC)c1 (centres undefined),-2.29% (inactive)
18,COCCCNC(=S)N1CCCC(c2nc3cc(C)c(C)cc3[nH]2)C1 (centres undefined),0.93% (inactive)
19,CNS(=O)(=O)c1ccc(NC(=O)C2CC(=O)N(c3ccc(Cl)cc3)C2)cc1 (centres undefined),13.6% (inactive)
20,Cn1nnnc1NCc1ccc(Cl)c(Cl)c1,6.1% (inactive)
21,CC(C)c1cc(NCc2ccccn2)n2c(nc3ccccc32)c1C#N,8.36% (inactive)
22,CN(C)c1ccc(/C=C2\NC(=S)N(Cc3ccccc3)C2=O)cc1,96.8% (active)
23,Cc1nc([N+](=O)[O-])nn1C12CC3CC(CC(Br)(C3)C1)C2,98.2% (active)
24,O=C(O)c1ccccc1-c1ccccc1C(=O)Nc1nccs1,-1.78% (inactive)

row,SMILES,inhibition
1,O=C(NCc1ccco1)c1ccc(NS(=O)(=O)c2cccc([N+](=O)[O-])c2)cc1,-9.32% (inactive)
2,CC(=O)c1cccc(CN2CCC(CO)(Cc3ccccc3)CC2)c1,14% (inactive)
3,COc1ccc(/C=N/NC(=O)c2cccc(C(F)(F)F)c2)cc1,12% (inactive)
4,O=C1Nc2cc(Cl)c(Cl)cc2N(O)N1c1ccccc1Cl,-6.67% (inactive)
5,Cc1cc2ccccc2n1CCC(=O)O,-7.95% (inactive)
6,CC(=O)Nc1ccc(-c2csc(NC=C3C(=O)OC(C)(C)OC3=O)n2)cc1,0.56% (inactive)
7,Cc1ccccc1NC(=O)NC1(C(=O)N2CCCC2)CCCCC1,-6.94% (inactive)
8,COC(=O)Cn1c2ccc(C)cc2c2nc(C)sc21,-6.29% (inactive)
9,Cc1nc2ccccc2c(C)c1C(=O)c1ccc(F)cc1,-3.66% (inactive)
10,COc1ccc(NC(=O)NC2CC3CCCC(C2)N3Cc2ccccc2)cc1 (centres undefined),66.9% (active)
11,Cc1cc(C)n(-c2nnc(N3CCN(c4ccccc4)CC3)nn2)n1,10.3% (inactive)
12,Clc1ccc(C2=CSC3=Nc4cccc5cccc(c45)N23)cc1,99.4% (active)
13,COc1ccc(NC(=O)c2ccccc2[N+](=O)[O-])cc1OC,59.4% (active)
14,CCOC(=O)N1CCN(Cc2nc(N)nc(Nc3ccc(C)cc3)n2)CC1,3.79% (inactive)
15,O=C(Cc1ccccc1)Nc1cccc(C(=O)N/N=C/c2ccco2)c1,-0.83% (inactive)
16,O=C(CN(C(=O)c1csnn1)c1cccc(F)c1)NCc1ccc(F)cc1,-3.27% (inactive)
17,O=C(c1cc2c(s1)CCC2)N1CCN(c2ccccc2)CC1,93.8% (active)
18,CCOc1ccc(-c2n[nH]c(=S)n2/N=C/c2cc3c(cc2[N+](=O)[O-])OCO3)cc1,52.8% (active)
19,NS(=O)(=O)c1cccc(NC(=O)CSc2nc3ccccc3n2-c2ccccc2)c1,9.64% (inactive)
20,COCCNc1cc(NCCOC)c([N+](=O)[O-])cc1[N+](=O)[O-],32.9% (inactive)
21,CCOC(=O)c1sc(=S)n2c1[nH]c(=O)c1ccc(C(=O)OC)cc12,-7.11% (inactive)
22,O=C(NCCCN1CCN(Cc2ccccc2)CC1)C1CCN(S(=O)(=O)N2CCCC2)CC1,-6.76% (inactive)
23,COC(=O)CCNc1ccc2c(c1)OCCO2,-0.44% (inactive)
24,CC(=O)c1cnc(-c2ccccc2)s1,-5.94% (inactive)

row,SMILES,inhibition
1,CC(=O)N/N=C/c1cc2c(cc1[N+](=O)[O-])OCO2,-2.52% (inactive)
2,COc1ccc(NC(=O)c2cccc(NC(=O)c3ccco3)c2)c(OC)c1,99.3% (active)
3,COc1ccc(Cc2nnc(SCC(=O)c3cccc([N+](=O)[O-])c3)n2C)cc1,7.37% (inactive)
4,O=C(CCCc1ccccc1)NCc1ccccc1,-8% (inactive)
5,CCc1nc2ccccc2c(C(=O)OC2CCCCC2=O)c1C (centres undefined),7.85% (inactive)
6,COC(=O)c1ccc(NC(=O)Nc2ccc(C)cc2)cc1,91.7% (active)
7,C/C(=N/Nc1ccc(Cl)cc1)c1cnnc(-c2ccccc2)n1,2.35% (inactive)
8,COc1ccc(OC)c(NC(=S)N2CCc3ccccc3C2)c1,5.86% (inactive)
9,Cc1cc(N/N=C/c2ccccc2F)c2ccccc2n1,12.3% (inactive)
10,CN1C(=O)/C(=C\c2ccc(-c3ccccc3)o2)SC1=S,-6.51% (inactive)
11,N/C(=N\OC(=O)Cc1ccc([N+](=O)[O-])cc1)c1ccccn1,98.7% (active)
12,C=CCn1c2ccccc2c2nnc(SCc3[nH]c(=O)[nH]c3C(=O)CCCCC(=O)OCC)nc21,4.8% (inactive)
13,COc1ccc(CN(Cc2ccco2)S(=O)(=O)c2ccc(S(=O)(=O)N3CCCC3)cc2)cc1,-4.09% (inactive)
14,CSc1ncccc1C(=O)NC1CCCCCC1,-1.57% (inactive)
15,FC(F)(F)c1cccc(Cc2noc(CN3CCC(N4CCCCC4)CC3)n2)c1,82.7% (active)
16,Cc1ccc(Cl)cc1NC(=O)COC(=O)CC(C)(C)C,34.5% (inactive)
17,COCc1ccc(C(=O)N2CCc3c([nH]c4ccccc34)C2c2ccccn2)s1 (centres undefined),13.5% (inactive)
18,CC(Sc1nncn1C)C(=O)Nc1cc(C(F)(F)F)ccc1N1CCOCC1 (centres undefined),-8.57% (inactive)
19,O=C(Nn1c(-c2ccccc2)nc2ccccc2c1=O)c1ccc([N+](=O)[O-])cc1,-4.12% (inactive)
20,COc1ccc(Cc2nnc(N/N=C/c3ccccc3O)[nH]c2=O)cc1OC,97.4% (active)
21,Cc1cccc(NC(=S)N2CCC(O)CC2)c1C,-2.49% (inactive)
22,Nc1ncnc(Nc2cccc(Cl)c2Cl)n1,-0.16% (inactive)
23,CCC1(CC)NC(=O)N(Cc2nc3ccccc3s2)C1=O,-8.89% (inactive)
24,O=C(NNC(=S)Nc1ccccc1)c1cccc(S(=O)(=O)N2CCOCC2)c1,-4.58% (inactive)

row,SMILES,inhibition
1,COc1cccc(NC(=S)NCCCN2CCOCC2)c1,1.1% (inactive)
2,CSc1cc(C)[nH]c(=O)n1,-7.37% (inactive)
3,O=C(Nc1ccnc(-c2ccncc2)n1)c1cccs1,1.21% (inactive)
4,Cc1nn(C)c(C)c1CN(C(=O)CCc1nnc(Cc2c[nH]c3ccccc23)o1)C(C)C,-4.01% (inactive)
5,COc1ccc(-c2cc(C(=O)NCCCn3ccnc3)no2)cc1,36.3% (inactive)
6,c1ccc2cc3c(NCCN4CCOCC4)ccnc3cc2c1,100% (active)
7,O=C(C1CCN(C2CCN(Cc3ccc4cc(F)ccc4n3)CC2)CC1)N1CCCC1,48.3% (inactive)
8,Cc1ccc(/C=N/NC(=O)COc2ccccc2-c2ccccc2)cc1,4.74% (inactive)
9,Cc1cc(C)cc(C(=O)N2CCN=C2SCc2ccc([N+](=O)[O-])cc2)c1,20.5% (inactive)
10,C/C=C/c1ccc(OCCOc2ccc(C=O)cc2OC)c(OC)c1,-4.56% (inactive)
11,COc1ccc(N2CCN(C(=O)/C(C#N)=C/c3ccccc3)CC2)cc1,6.39% (inactive)
12,Nc1ccc(OCC(O)C[n+]2ccc(CCS(=O)(=O)[O-])cc2)cc1 (centres undefined),-3.78% (inactive)
13,COC(=O)Cc1ccc(Oc2ncc(C(F)(F)F)cc2Cl)cc1,-7.25% (inactive)
14,N#CCSc1nc2ccccc2c(=O)n1-c1ccccc1,4.35% (inactive)
15,Cc1c(-c2cccc(Cl)c2)nc2ccccc2c1C(=O)OCC(=O)N(C)C1CCS(=O)(=O)C1 (centres undefined),30.9% (inactive)
16,CCC(=O)/C=C1\Sc2ccccc2N1CC,3.43% (inactive)
17,COC(=O)c1ccccc1NC(=O)C1CC(=O)N(c2ccc(OC)cc2)C1 (centres undefined),-10.5% (inactive)
18,COC(=O)c1ccc(NCC(=O)N2CCCCCC2)cc1,-4.15% (inactive)
19,COc1cc(SC)ccc1C(=O)NCCOc1ccccc1Cl,1.79% (inactive)
20,CC(Sc1cccc[n+]1[O-])C(=O)Nc1cccc(S(=O)(=O)N2CCOCC2)c1 (centres undefined),-4.48% (inactive)
21,CCOC(=O)c1nc(Nc2ccc(C(=O)OC)cc2)c2ccccc2n1,16.3% (inactive)
22,COc1cc(OC)c(C(=O)Nc2ccc(N(C)C)cc2)cc1OC,3.39% (inactive)
